Laboratory results as given in PubChem BioAssay (NCI).
Compounds without any hit were thinned out: in the full panel of roughly 83,000, 20% have a hit.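 48-hour exposure, single concentration, 96-well plates; percent growth endpoint where 0 means no net growth. Active: below 10.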 Activity calls are given as the source filed them.

What follows are compounds tested on NCI-H522 lung (assay: NCI-60 one-dose screen, 48 h (100 = growth as untreated, 0 = no growth, -100 = all killed)). Settings: 10 µM.
With O=C(/C=C/c1ccc(Cl)cc1)c1nc2ccccc2n1Cc1ccc(F)cc1 the growth was 34.9% (inactive).
In the case of CC1=C(CCC=O)C2=C(C)C3(CC3)[C@@](C)(O)C(=O)C2=C1, the growth is reported as -90% (active).
With O=C(NC([Se])=NC1CCCCC1)c1ccc2c(c1)OCO2 the growth was 42.1% (inactive).
For C[C@H]1[C@H](OC(=O)CCC(=O)N(CCCc2cn(-c3ccc(C#N)cc3)nn2)CCNc2ccnc3cc(Cl)ccc23)O[C@@H]2OC3(C)CC[C@H]4[C@H](C)CC[C@@H]1[C@@]24OO3, the growth was 7.88% (active).
For C[C@H]1[C@@H](Oc2ccc(-c3cn(-c4ccnc5cc(Cl)ccc45)nn3)cc2)O[C@@H]2OC3(C)CC[C@H]4[C@H](C)CC[C@@H]1[C@@]24OO3, the growth was 2.18% (active).
In the case of COc1ccc(/C=C/C(=O)c2nc3ccccc3n2Cc2ccc(Br)cc2)cc1, the growth is reported as 76.4% (inactive).
In the case of COC(=O)CCn1c(-c2ccc(-n3cc(-c4ccc(O[C@H]5O[C@@H]6OC7(C)CC[C@H]8[C@H](C)CC[C@@H]([C@H]5C)[C@@]68OO7)cc4)nn3)cc2)nc2ccccc21, the growth is reported as -22.8% (active).
With C[C@H]1[C@H](OC(=O)CCC(=O)N(CCCc2cn(-c3ccc([N+](=O)[O-])cc3)nn2)CCNc2ccnc3cc(Cl)ccc23)O[C@@H]2OC3(C)CC[C@H]4[C@H](C)CC[C@@H]1[C@@]24OO3 the growth was 5.13% (active).

What follows are compounds tested on A549/ATCC NSCLC in the same assay as above. Settings: 10 µM.
For O=C(/C=C/c1ccco1)c1nc2ccccc2n1Cc1ccc(Br)cc1, the growth was 47.3% (inactive).
O=C(/C=C/c1ccco1)c1nc2ccccc2n1Cc1ccc(F)cc1 was tested, and the growth was 62.2% (inactive).
With COc1cc2cc(C(=O)N3C[C@@H](CCl)c4c3cc(OC(=O)N3CCN(C)[C@@H]5CSSC[C@@H]53)c3ccccc43)[nH]c2c(OC)c1OC the growth was 7.2% (active).
With C#CC[Se]C(=O)c1ccc2n[se]nc2c1 the growth was 59.7% (inactive).
In the case of O=C(/C=C/c1ccc(Cl)cc1Cl)c1nc2ccccc2n1Cc1ccc(F)cc1, the growth is reported as 66.5% (inactive).
For O=C(/C=C/c1ccc(Cl)cc1)c1nc2ccccc2n1Cc1ccc(Br)cc1, the growth was 73.4% (inactive).
For CCOP(=O)(OCC)C(NC(C)=O)C(=O)SCCN (stereo unspecified), the growth was 107% (inactive).
For COc1cc2cc(C(=O)N3C[C@@H](CCl)c4c3cc(OC(=O)N3CCN(C)[C@@H]5CSSC[C@H]53)c3ccccc43)[nH]c2c(OC)c1OC, the growth was -58.4% (active).
In the case of COc1ccc2cc([C@H](C)C(=O)[Se]CCC#N)ccc2c1, the growth is reported as -64.9% (active).
In the case of CC12OOC(C)(OO1)C2CCC(=O)OCCNc1ccnc2cc(Cl)ccc12 (stereo unspecified), the growth is reported as 9.38% (active).
With CC(C)N=C([Se])NC(=O)c1cccs1 the growth was 17.6% (inactive).
Cc1ccc2[nH]c(=S)n(-c3ccc(F)cc3)c(=O)c2c1 was tested, and the growth was 100% (inactive).
For CCOC(=O)C1=C(Nc2ccccc2)C(=O)OC12C(=O)Nc1ccccc12 (stereo unspecified), the growth was 112% (inactive).
With CC12CCC3(CCC(=O)NCCCNc4ccnc5cc(Cl)ccc45)[C@@](C)(OO[C@]3(C)O1)O2 the growth was 25.3% (inactive).
In the case of CC[C@]12C=CCN3CC[C@@]4(c5ccc(OC)cc5N(C)[C@H]4[C@@](O)(C(=O)OC)[C@@H]1OC(=O)CCCC[P+](C1CCCCC1)(C1CCCCC1)C1CCCCC1)[C@@H]32, the growth is reported as 11.6% (inactive).
For CC(=O)Oc1ccccc1C(=O)[Se]C(=NC(C)C)NC(C)C, the growth was -3.31% (active).
COCCOCCOCCOc1ccc(-n2cc(CCCN(CCNc3ccnc4cc(Cl)ccc34)C(=O)CCC(=O)O[C@@H]3O[C@@H]4OC5(C)CC[C@H]6[C@H](C)CC[C@@H]([C@H]3C)[C@@]46OO5)nn2)cc1 was tested, and the growth was 46.1% (inactive).
C[C@H]1[C@@H](CC(=O)N[C@@H](Cc2coc3ccccc23)B(O)O)O[C@@H]2OC3(C)CC[C@H]4[C@H](C)CC[C@@H]1[C@@]24OO3 was tested, and the growth was 19.1% (inactive).
COP(=O)(CC(F)(F)C(F)(F)F)OC was tested, and the growth was 87.4% (inactive).
CC12OOC(C)(OO1)C2CCC(=O)NCCNc1ccnc2cc(Cl)ccc12 (stereo unspecified) was tested, and the growth was 119% (inactive).
In the case of CC[C@]12C=CCN3CC[C@@]4(c5ccc(OC)cc5N(C)[C@H]4[C@@](O)(C(=O)OC)[C@@H]1OC(=O)CCC[P+](c1ccc(C)cc1)(c1ccc(C)cc1)c1ccc(C)cc1)[C@@H]32, the growth is reported as -90.3% (active).
For CC(C)N=C([Se])NC(=O)c1ccccc1, the growth was 8.83% (active).
For CC[C@]12C=CCN3CC[C@@]4(c5ccc(OC)cc5N(C)[C@H]4[C@@](O)(C(=O)OC)[C@@H]1OC(=O)CCC[P+](C1CCCCC1)(C1CCCCC1)C1CCCCC1)[C@@H]32, the growth was 14.1% (inactive).
